Source: PubChem BioAssay (Tox21)
Results filed as inconclusive are left out. Entries that show only a call come without a potency. Activity calls are given as the source filed them. Calls come from the whole dose curve.

Biological target: D(2) dopamine receptor (Homo sapiens) (UniProt P14416)
Assay: Dopamine D2 receptor (DRD2) small molecule agonists, cell-based qHTS assay (AID 1963594); note: nearly all actives have a fitted effect of over 35% in size
Conditions: HEK293-DRD2 cAMP HTRF, agonist mode, 30 min; series mostly up to 92.4 µM
Text: National Center for Advancing Translational Sciences [NCATS]
Division of Preclinical Innovation [DPI]
U.S. Environmental Protection Agency [EPA]
National Institutes of Environmental Health Sciences [NIEHS]
National Toxicology Program [NTP]
U.S. Food and Drug Administration [FDA]
DRD2 is the D2 subtype of the dopamine receptor, which is coupled to Gi subtype of G protein-coupled receptor. This G protein-coupled receptor inhibits adenylyl cyclase activity. The DRD2-HEK293 cell line stably expressing D2 dopamine receptor can be used for screening agonists and antagonists of interactions between D2 and its ligands. The Hek293-DRD2 cAMP assay is based on HTRF technology. It measures changes of cAMP accumulation in response to Gi coupled GPCR activation or inhibition.
Tox21 Assay Protocol Summary:
DRD2-Hek293 cells were dispensed at 600 cells/3uL/well in 1536-well white plates using a Multidrop Dispenser. After the assay plates were incubated at a 37 C/5% CO2 incubator for 24 h, 1 uL of Ro20-1724 at final concentration of 0.1 mM was transferred to the assay plate by a Flying Reagent Dispenser. Following Ro20-1724 addition, 23 nL of compound dissolved in DMSO, positive controls or DMSO only was added to the assay plates via Wako pintool station. The assay plates were incubated at room temperature for 10 min. Next, 1 uL of NKH477 at 200nM was added into the plates. After the assay plates were incubated at room temperature for an additional 30 min, 2.5 ul/well of cAMP-d2 and 2.5 ul/well of anti-cAMP-cryptate were added respectively into the assay plates using a Flying Reagent Dispenser. The plates were incubated at room temperature for 1 h. The fluorescence intensity in the plates was measured at 340 nm excitation and 665 & 620 nm emission by an Envision plate reader.
Potency is the fitted concentration of half-maximal effect.

D(2) dopamine receptor (Homo sapiens), sequence (P14416 whole entry, looked up): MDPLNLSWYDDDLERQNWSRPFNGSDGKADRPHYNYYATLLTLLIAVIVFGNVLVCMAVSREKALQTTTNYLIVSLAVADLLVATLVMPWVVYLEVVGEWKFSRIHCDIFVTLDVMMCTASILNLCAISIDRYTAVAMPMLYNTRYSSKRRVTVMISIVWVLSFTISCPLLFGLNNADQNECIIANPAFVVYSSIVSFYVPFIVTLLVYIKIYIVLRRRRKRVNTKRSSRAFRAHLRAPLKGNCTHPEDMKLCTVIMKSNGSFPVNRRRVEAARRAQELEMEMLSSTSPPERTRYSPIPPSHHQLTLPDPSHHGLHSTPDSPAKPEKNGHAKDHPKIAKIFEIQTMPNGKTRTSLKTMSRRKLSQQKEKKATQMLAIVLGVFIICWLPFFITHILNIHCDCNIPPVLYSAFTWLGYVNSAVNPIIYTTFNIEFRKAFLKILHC

Compound | Potency
CCOC(=O)c1ccc(N)cc1 | inactive
N=c1nc(N2CCCCC2)cc(N)n1O | inactive
CC(COC(=O)c1ccccc1)OC(=O)c1ccccc1 (stereo not given) | inactive
ClC/C=C\CCl | inactive
Oc1ccc(Cl)cc1Sc1cc(Cl)ccc1O | inactive
C1CCC2OC2C1 (stereo not given) | inactive
CC(=O)[C@@]1(O)CC[C@H]2[C@@H]3CCC4=CC(=O)CC[C@]4(C)[C@H]3CC[C@@]21C | inactive
O=c1[nH]c(=O)c2ccccc2o1 | inactive
C=COCCOCCOCCOC=C | inactive
CC1(C)C2=CCCC(C)(C)[C@]23CC[C@H]1C3 | inactive
CCCCCC/C(C=O)=C\c1ccccc1 | inactive
O=c1[nH]c2cc(C(F)(F)F)c(N3CCOCC3)cc2n(CP(=O)(O)O)c1=O | 29.8 µM (active)
CCCCCCCCC1CCC(=O)O1 (stereo not given) | inactive
Cc1ccc(/C(=C\CN2CCCC2)c2ccccn2)cc1 | inactive
CCC(C)c1ccccc1 (stereo not given) | inactive
O=C(c1ccc2c(c1)C(=O)OC2=O)c1ccc2c(c1)C(=O)OC2=O | inactive
Nc1ccc([N+](=O)[O-])c(C(F)(F)F)c1 | inactive
Nc1cc([N+](=O)[O-])ccc1Cl | inactive
CC(COCCO)OCCO (stereo not given) | inactive
OCCNCCO | inactive

Compound | Potency
CCCCC(CC)COCCC#N (stereo not given) | inactive
CCc1ccc(C)nc1 | inactive
Cc1occc1SSc1ccoc1C | inactive
CC(C)(C)NCC(O)COc1ccccc1OCC1CCCO1 (stereo not given) | inactive
FC(F)(F)C(Cl)(Cl)Cl | inactive
CC1(C)[C@@H]2CC[C@@]1(C)[C@H](O)C2 | inactive
CC(=O)N(CC(O)CO)c1c(I)c(C(=O)NCC(O)CO)c(I)c(C(=O)NCC(O)CO)c1I (stereo not given) | inactive
Nc1cc(-c2ccncc2)c[nH]c1=O | inactive
O=C(NCC1CCCCN1)c1cc(OCC(F)(F)F)ccc1OCC(F)(F)F (stereo not given) | inactive
CC(C)(C)NCC(O)c1ccc(O)c(CO)c1 (stereo not given) | inactive
CN(C)c1ccc(Cc2ccc(N(C)C)cc2)cc1 | inactive
CN1C(CCl)Nc2cc(Cl)c(S(N)(=O)=O)cc2S1(=O)=O (stereo not given) | inactive
O=C1CCN(c2ccccc2)N1 | inactive
C[N+](C)(C)CCO | inactive
NS(=O)(=O)c1ccccc1Cl | inactive
C=CC(=O)O[C@H]1C[C@@H]2CC[C@@]1(C)C2(C)C | inactive
CN(C)c1ccc(C(=N)c2ccc(N(C)C)cc2)cc1 | inactive
CC(C)(C)c1ccc(CCC=O)cc1 | inactive
CC(C)CCCC(C)CCCC(C)CCCCC(C)CCCC(C)CCCC(C)C (stereo not given) | inactive
CSc1ccc2c(c1)N(CCC1CCCCN1C)c1ccccc1S2 (stereo not given) | inactive
